Measured values as given in article PMC5540273 (PLoS ONE, 2017).

What was measured:
Conditions in all cases: concentration: 1 μM, replicates: in singlicate; n = 1
MAPKAPK5 = test system: MAPKAPK5
MARK1 = test system: MARK1
MARK2 = test system: MARK2
MARK3 = test system: MARK3
MARK4 = test system: MARK4
MAST1 = test system: MAST1
MEK1 = test system: T1, MEK1
T1 construct: gene MAP2K1

MEK2 = test system: T2, MEK2
T2 construct: gene MAP2K2

MEK3 = test system: T3, MEK3
T3 construct: gene MAP2K3

MEK4 = test system: T4, MEK4
T4 construct: gene MAP2K4

MEK5 = test system: T5, MEK5
T5 construct: gene MAP2K5

MEK6 = test system: T6, MEK6
T6 construct: gene MAP2K6

MELK = test system: MELK
MERTK = test system: MERTK
MET = test system: MET
MINK = test system: T7, MINK
T7 construct: gene MINK1

MKK7 = test system: MKK7
MKNK1 = test system: MKNK1
MKNK2 = test system: MKNK2
MLCK = test system: T8, MLCK
T8 construct: gene MYLK3
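Also: KINOMEscan kinase panel screen.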

Nc1ncc(-c2ccc3nccc(-c4ccncc4)c3c2)cc1S(=O)(=O)N1CCOCC1 [GSK1627798]
%Inh (MAPKAPK5): 0% | %Inh (MARK1): 0% | %Inh (MARK2): 0% | %Inh (MARK3): 0% | %Inh (MARK4): 0% | %Inh (MAST1): 0% | %Inh (MEK1): 0% | %Inh (MEK2): 0% | %Inh (MEK3): 24% | %Inh (MEK4): 52% | %Inh (MEK5): 15% | %Inh (MEK6): 0% | %Inh (MELK): 0% | %Inh (MERTK): 12% | %Inh (MET): 0% | %Inh (MINK): 10% | %Inh (MKK7): 5% | %Inh (MKNK1): 0% | %Inh (MKNK2): 3% | %Inh (MLCK): 0%

Cc1ccc(F)c(C(=O)Nc2cccc(-c3nn4ccccc4c3-c3ccnc(Nc4cccc(F)c4)n3)c2)c1F [GSK361061]
%Inh (MAPKAPK5): 0% | %Inh (MARK1): 0% | %Inh (MARK2): 14% | %Inh (MARK3): 0% | %Inh (MARK4): 14% | %Inh (MAST1): 0% | %Inh (MEK1): 3% | %Inh (MEK2): 0% | %Inh (MEK3): 0% | %Inh (MEK4): 37% | %Inh (MEK5): 95% | %Inh (MEK6): 18% | %Inh (MELK): 12% | %Inh (MERTK): 75% | %Inh (MET): 58% | %Inh (MINK): 17% | %Inh (MKK7): 10% | %Inh (MKNK1): 21% | %Inh (MKNK2): 0% | %Inh (MLCK): 5%

CC(C)c1nc(-c2cccc(NS(=O)(=O)c3c(F)cccc3F)c2F)c(-c2ccnc(Nc3ccc(N4CCOCC4)nc3)n2)s1 [GSK2008607]
%Inh (MAPKAPK5): 0% | %Inh (MARK1): 0% | %Inh (MARK2): 24% | %Inh (MARK3): 0% | %Inh (MARK4): 80% | %Inh (MAST1): 0% | %Inh (MEK1): 0% | %Inh (MEK2): 64% | %Inh (MEK3): 57% | %Inh (MEK4): 100% | %Inh (MEK5): 99.9% | %Inh (MEK6): 59% | %Inh (MELK): 81% | %Inh (MERTK): 79% | %Inh (MET): 85% | %Inh (MINK): 60% | %Inh (MKK7): 0% | %Inh (MKNK1): 12% | %Inh (MKNK2): 96% | %Inh (MLCK): 0%

COc1ccc(-c2coc3ccc(-c4nnc(SCc5ccc(OC)c(C(F)(F)F)c5)o4)cc23)cc1
%Inh (MAPKAPK5): 23% | %Inh (MARK1): 5% | %Inh (MARK2): 2% | %Inh (MARK3): 0% | %Inh (MARK4): 4% | %Inh (MAST1): 13% | %Inh (MEK1): 13% | %Inh (MEK2): 22% | %Inh (MEK3): 10% | %Inh (MEK4): 30% | %Inh (MEK5): 4% | %Inh (MEK6): 0% | %Inh (MELK): 20% | %Inh (MERTK): 11% | %Inh (MET): 13% | %Inh (MINK): 26% | %Inh (MKK7): 14% | %Inh (MKNK1): 0% | %Inh (MKNK2): 1% | %Inh (MLCK): 0%

Cl.c1ccc(-c2ccc3c(Nc4ccc5[nH]ncc5c4)ccnc3c2)nc1 [GW440137]
%Inh (MAPKAPK5): 0% | %Inh (MARK1): 0% | %Inh (MARK2): 0% | %Inh (MARK3): 0% | %Inh (MARK4): 15% | %Inh (MAST1): 0% | %Inh (MEK1): 0% | %Inh (MEK2): 5% | %Inh (MEK3): 0% | %Inh (MEK4): 0% | %Inh (MEK5): 89% | %Inh (MEK6): 0% | %Inh (MELK): 15% | %Inh (MERTK): 0% | %Inh (MET): 0% | %Inh (MINK): 43% | %Inh (MKK7): 0% | %Inh (MKNK1): 5% | %Inh (MKNK2): 18% | %Inh (MLCK): 15%

Cl.Cl.NCC(C(=O)Nc1cc(Br)c(-c2ccnc3[nH]ccc23)s1)c1ccccc1 (stereo not shown) [GSK1269851]
%Inh (MAPKAPK5): 0% | %Inh (MARK1): 0% | %Inh (MARK2): 55% | %Inh (MARK3): 0% | %Inh (MARK4): 0% | %Inh (MAST1): 13% | %Inh (MEK1): 1% | %Inh (MEK2): 0% | %Inh (MEK3): 50% | %Inh (MEK4): 11% | %Inh (MEK5): 20% | %Inh (MEK6): 0% | %Inh (MELK): 45% | %Inh (MERTK): 19% | %Inh (MET): 0% | %Inh (MINK): 8% | %Inh (MKK7): 0% | %Inh (MKNK1): 13% | %Inh (MKNK2): 99.1% | %Inh (MLCK): 98.7%

Cn1cc(-c2[nH]c3cc(NC(=O)[C@H](N)C4CCCCC4)cc4c3c2C=NNC4=O)cn1
%Inh (MAPKAPK5): 0% | %Inh (MARK1): 83% | %Inh (MARK2): 88% | %Inh (MARK3): 88% | %Inh (MARK4): 91.8% | %Inh (MAST1): 87% | %Inh (MEK1): 65% | %Inh (MEK2): 67% | %Inh (MEK3): 46% | %Inh (MEK4): 14% | %Inh (MEK5): 100% | %Inh (MEK6): 3% | %Inh (MELK): 60% | %Inh (MERTK): 95.1% | %Inh (MET): 5% | %Inh (MINK): 96.5% | %Inh (MKK7): 0% | %Inh (MKNK1): 100% | %Inh (MKNK2): 100% | %Inh (MLCK): 84%

CN1CCN(CCCNc2nccc(-c3c(-c4ccc(F)cc4)nn4cc(C(F)(F)F)ccc34)n2)CC1 [GW621581]
%Inh (MAPKAPK5): 0% | %Inh (MARK1): 7% | %Inh (MARK2): 0% | %Inh (MARK3): 16% | %Inh (MARK4): 16% | %Inh (MAST1): 0% | %Inh (MEK1): 0% | %Inh (MEK2): 0% | %Inh (MEK3): 0% | %Inh (MEK4): 10% | %Inh (MEK5): 25% | %Inh (MEK6): 0% | %Inh (MELK): 0% | %Inh (MERTK): 26% | %Inh (MET): 0% | %Inh (MINK): 17% | %Inh (MKK7): 0% | %Inh (MKNK1): 0% | %Inh (MKNK2): 1% | %Inh (MLCK): 4%
